# In PubChem BioAssay (NCATS):
# Values joined by “and” are separate entries in the source; they are usually repeats but may differ in a detail not shown here. Equal values may be shown once. Records with an inconclusive call do not appear. Active and inactive are the calls of the source. The call rests on the fitted dose curve.
# Experiment: Primary qHTS to identify inhibitors of SARS-CoV-2 cell entry (AID 1645846); further: nearly all actives have a fitted effect of over 45% in size
# Conditions: SARS-CoV-2 pseudovirus cell entry assay, luminescence; activity change, negative = inhibition: at 57.1 µM (top of the series) unless noted; series mostly up to 57.1 µM
# Outline: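 Data are normalized to wells receiving SARS-CoV-2-S pseudoparticles and those given bald particles. Entry signal was luciferase luminescence in stable hACE2 Expi293F cells, 48 hr post-infection, after 1 hr compound pretreatment.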
# Potency means the concentration at half of the fitted maximal effect.
SMILES,"activity change, negative = inhibition",Potency,outcome
COc1ccc(-c2nc3ccc(C4=NNC(=O)CC4C)cc3[nH]2)cc1 (stereo not drawn),-33%,–,–
CN(C)c1ccc(C(=C2C=CC(=[N+](C)C)C=C2)c2ccc(N(C)C)cc2)cc1,–,2.24 µM (active) and 2.51 µM (active),–
O=[N+]([O-])c1nccn1CO[C@@H](CO)[C@H](O)CO,–,–,inactive
COc1ccc(CN(CCN(C)C)c2ccccn2)cc1,-6.08%,–,–
CC(=O)Oc1c(C)c(C)c2c(c1C)CC[C@@](C)(CCC[C@H](C)CCC[C@H](C)CCCC(C)C)O2,–,–,inactive
CCCCC[C@H](O)C=C[C@H]1[C@H](O)CC(=O)[C@H]1CC=CCCCC(=O)O,–,–,inactive
NC1(c2ccc(-c3nc4ccn5c(=O)[nH]nc5c4cc3-c3ccccc3)cc2)CCC1,–,8.91 µM (active),–
CC[C@H](NC(C)C)[C@H](O)c1ccc(O)c2[nH]c(=O)ccc12,1.27%,–,inactive
CC1(C)[C@@H](OC(=O)CCC(=O)O)CC[C@]2(C)[C@H]3C(=O)C=C4[C@@H]5C[C@@](C)(C(=O)O)CC[C@]5(C)CC[C@@]4(C)[C@]3(C)CC[C@@H]12,–,–,inactive
NS(=O)(=O)c1cc(C(=O)O)c(NCc2ccco2)cc1Cl,–,–,inactive
N=C(N)c1ccc(OCCCOc2ccc(C(=N)N)cc2)cc1,-8.76%,–,–
CN(C)CC/C=C1\c2ccccc2Sc2ccc(Cl)cc21,–,20 µM (active),–
Cc1c(N(C)C)c(=O)n(-c2ccccc2)n1C,-10.1%,–,–
CC(=O)O[C@H]1C[C@@H]2CC[C@@H]3[C@H](CC[C@@]4(C)[C@H]3C[C@H]([N+]3(C)CCCCC3)[C@@H]4OC(C)=O)[C@@]2(C)C[C@@H]1N1CCCCC1,-7.24%,–,–
CCCCCCCCCCCCCCCCCCOCC(O)CO (stereo not drawn),2.2%,–,–
O=C(Oc1cccc2cccnc12)c1ccccc1,–,8.91 µM (active),–
CN(C)C(=O)Oc1cccc([N+](C)(C)C)c1,-1.02%,–,–
CN1CC(=O)N2[C@H](c3ccc4c(c3)OCO4)c3[nH]c4ccccc4c3C[C@@H]2C1=O,-9.6%,–,inactive; activator
CCN[C@H]1C[C@H](C)S(=O)(=O)c2sc(S(N)(=O)=O)cc21,-17.9%,–,inactive

SMILES,"activity change, negative = inhibition",Potency,outcome
CCCCc1ccc2nc(NC(=O)OC)[nH]c2c1,-63.3%,–,–
COc1cccc2c1C(=O)c1c(O)c3c(c(O)c1C2=O)C[C@@](O)(C(C)=O)C[C@@H]3O[C@H]1C[C@H](N)[C@H](O)[C@H](C)O1,-92.1% and -98%,–,–
CCN(CC)C(=O)Nc1ccc(OCC(O)CNC(C)(C)C)c(C(C)=O)c1 (stereo not drawn),-2.7%,–,–
CCOC(=O)Nc1ccc(NCc2ccc(F)cc2)nc1N,-22.5%,–,–
CNC(=O)c1c(I)c(NC(=O)CCCCC(=O)Nc2c(I)c(C(=O)O)c(I)c(C(=O)NC)c2I)c(I)c(C(=O)O)c1I,–,–,inactive
[O-][n+]1ccccc1SSc1cccc[n+]1[O-],-95.2% [at 27.1 µM],–,–
Oc1ccc(C(O)CNCCCCCCNCC(O)c2ccc(O)c(O)c2)cc1O (stereo not drawn),–,–,inactive
CCCN(CCC)C(=O)C(CCC(=O)O)NC(=O)c1ccccc1 (stereo not drawn),2.74%,–,inactive
CNC(=O)Oc1ccc2c(c1)[C@]1(C)CCN(C)[C@@H]1N2C,–,–,inactive
CCCCNc1cc(C(=O)O)cc(S(N)(=O)=O)c1Oc1ccccc1,-16.4%,–,inactive
O=C1OC2(c3ccc(O)cc3Oc3cc(O)ccc32)c2ccccc21,–,–,inactive
CCOc1c(N2CCOCC2)cnn(C)c1=O,–,–,inactive
CC(C)(C)C(=O)C(Oc1ccc(Cl)cc1)n1ccnc1 (stereo not drawn),–,20 µM (active),–
CC[C@H]1CN2CCc3cc(OC)c(OC)cc3[C@@H]2C[C@@H]1C[C@H]1NCCc2cc(OC)c(OC)cc21,–,1.26 µM (active),–
CCN(CC)C(=O)c1cccc(C)c1,–,–,inactive
CCN(CC)CC(=O)OCC(=O)[C@@]1(O)CC[C@H]2[C@@H]3CCC4=CC(=O)CC[C@]4(C)[C@H]3[C@@H](O)C[C@@]21C,–,–,inactive
C[C@@H]1C[C@H]2[C@@H]3CCC4=CC(=O)C=C[C@]4(C)[C@@]3(F)[C@@H](O)C[C@]2(C)[C@H]1C(=O)CO,–,–,inactive
N/C(=N\N=C\c1ccc(Cl)cc1)N/N=C/c1ccc(Cl)cc1,-80.5%,–,–
Nc1ccn(C2CO[C@H](CO)O2)c(=O)n1 (stereo partly drawn),–,–,inactive
